Measured values from PubChem BioAssay (NCI).
This is part of a sample that, as a whole, favours compounds with a hit. Of some 79,000 tested, about 15% had one in any assay. Rule as the data show it: active = growth inhibition above about 70%; inactive = the rest.

How the values were obtained:
[1] = NCI Yeast Anticancer Drug Screen. Data for the rad50 strain (AID 155);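 also: 0% = growth of vehicle-only cultures of the same strain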; settings: S. cerevisiae rad50 strain growth inhibition; at 50.0 µM; active compounds read high
Summary of the method: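 DNA repair mutant yeast, compound exposure, growth read-out; inhibition is taken relative to vehicle.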

[2] = NCI Yeast Anticancer Drug Screen. Data for the mec2-1 strain (AID 157); settings: S. cerevisiae mec2-1 strain, at 50.0 µM, active compounds read high
Summary of the method: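 Using mec2-1 yeast: add compound, measure growth, express inhibition versus vehicle-treated cultures.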

[3] = NCI Yeast Anticancer Drug Screen. Data for the sgs1 mgt1 strain (AID 161);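 also: 0% = growth of cultures given vehicle only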; settings: S. cerevisiae sgs1 mgt1 strain, at 50.0 µM, active compounds read high
Summary of the method: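 This yeast growth screen uses a strain with defined DNA-repair lesions; compound-treated growth is compared with vehicle-treated growth.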

[4] = NCI Yeast Anticancer Drug Screen. Data for the cln2 rad14 strain (AID 165);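 also: 0% = growth equal to vehicle treated cultures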; settings: S. cerevisiae cln2 rad14 strain, at 50.0 µM, active compounds read high
Summary of the method: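 Yeast strain cln2 rad14, bearing defects in cell cycle control and DNA repair, serves as the test system; values reflect growth inhibition compared with vehicle.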

[5] = NCI Yeast Anticancer Drug Screen. Data for the bub3 strain (AID 167); settings: S. cerevisiae bub3 mutant strain, at 50.0 µM, active compounds read high
Summary of the method: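 In this screen, a yeast mutant lacking normal mitotic checkpoint function is challenged with compound. Relative growth versus vehicle gives the inhibition value.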

[6] = NCI Yeast Anticancer Drug Screen. Data for the mlh1 rad18 strain (AID 175); settings: S. cerevisiae mlh1 rad18 strain growth inhibition; at 50.0 µM; active compounds read high
Summary of the method: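 Steps: expose repair-defective yeast to compound; measure growth; express inhibition against vehicle-treated controls.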

Measured: growth inhibition

Nc1ccc2c(c1)Cc1c-2cc(Br)c(N)c1Br
inactive: [1] 4.95% | [2] -6.85% | [3] 9.5% | [4] -39.2% | [5] 1.9% | [6] -6.75%

Nc1nc(N)c(N)c(Nc2ccc(Cl)cc2)n1
inactive: [1] 27.5% | [2] 22.3% | [3] 9% | [4] 21.4% | [5] -1.95% | [6] 2.5%

NCC(=O)NCCC(=O)O
inactive: [1] 3.15% | [2] -6.7% | [3] 1.75% | [4] 4.6% | [5] -24.6% | [6] -4.6%

O=S1c2ccccc2Sc2ccccc21
inactive: [1] 2.65% | [2] -8.4% | [3] -5.05% | [4] 1.6% | [5] -2% | [6] -2.25%

CC(/C=C/c1ccccc1)=N\N=C(C)\C=C\c1ccccc1
inactive: [1] 0.45% | [2] -20.2% | [3] -31.4% | [4] 20.9% | [5] -37.8% | [6] -23.4%

Cc1cccc(C(=O)O)c1N
inactive: [1] 9.7% | [2] -5.25% | [3] -10.6% | [4] 9.95% | [5] -33.6% | [6] 13.4%

N#Cc1cc(C#N)c(N)nc1N
inactive: [1] 14.1% | [2] 6.35% | [3] 1.8% | [4] 13.4% | [5] -1.25% | [6] -5.7%

CC(SC(=S)Nc1ccc(Cl)cc1)C(=O)O (stereo unspecified)
inactive: [1] 39.5% | [2] 1.15% | [3] 24.8% | [4] -42% | [5] 4.8% | [6] 12.3%

CCOC(=O)CC(=O)Nc1cc(C)cc(C)n1
inactive: [1] 2.1% | [2] 14.5% | [3] 9.5% | [4] 32.6% | [5] 25.1% | [6] 5.7%

O=C1c2ccccc2C(=O)N1/N=C1/SC(=Nc2ccccc2)C(=Nc2ccccc2)N1c1ccccc1
inactive: [1] 6.3% | [2] 0% | [3] 15% | [4] 26.4% | [5] 14.8% | [6] 20.1%

CCOC(=O)c1c(Br)c(-c2ccc(OC)cc2)c(Br)n1C
inactive: [1] -12.8% | [2] 9.8% | [3] -22.2% | [4] -48% | [5] -39% | [6] -5.95%

O=P(c1ccccc1)(c1ccccc1)c1ccccc1OCCCO
inactive: [1] 8.3% | [2] 3.2% | [3] 4.35% | [4] 24.8% | [5] 4.4% | [6] 3.15%

Cc1cc(NC(=O)NC(=O)c2ccccc2NC(=O)CN)ccc1Oc1ncc(Br)cn1
inactive: [1] 6% | [2] -13.8% | [3] 40.3% | [4] 11.4% | [5] 15.1% | [6] -43.5%

O=C(Nc1cccc([N+](=O)[O-])c1)Nc1ccccc1F
inactive: [1] 11.7% | [2] 10% | [3] 14.1% | [4] 10.5% | [5] 19.2% | [6] 9.55%

CC(=O)OC/C=C(C)/C=C/C=C(C)/C=C/C1=C(C)CCCC1(C)C
inactive: [1] -15.4% | [2] -34% | [3] -20.3% | [4] -2.25% | [5] 12.5% | [6] -55%

CN1CC2(C)OC3(CC2(C)N1C)N(C)N(C)CC3(C)O (stereo unspecified)
inactive: [1] -12.2% | [2] -1.9% | [3] -12.8% | [4] 40% | [5] 11.8% | [6] -8.95%

ClC(Cl)=C(Cl)C(Cl)(Cl)Cl
inactive: [1] -23.8% | [2] 20.9% | [3] 0.95% | [4] -16.5% | [5] -5.65% | [6] 5.4%

Cc1[nH]nc(-c2ccon2)c1N
inactive: [1] -4.45% | [2] -3.3% | [3] -27.4% | [4] -20.5% | [5] 13.2% | [6] -6.6%

N[C@@H](Cc1ccccc1)C(=O)NCCNC(=O)[C@@H](N)Cc1ccccc1
inactive: [1] -13.1% | [2] -3.25% | [3] -8.85% | [4] 17.2% | [5] -0.7% | [6] 3.45%

O=[N+]([O-])c1ccc(CCCc2ccc([N+](=O)[O-])cc2)cc1
inactive: [1] 39.6% | [2] 7.35% | [3] 58.9% | [4] -41.2% | [5] 11.6% | [6] 15.1%

O=S(=O)(O)Cc1ccc(CS(=O)(=O)O)cc1
inactive: [1] 14.7% | [2] -2.1% | [3] -1.3% | [4] -56.4% | [5] -3.8% | [6] -17%
